The record followed here is PubChem BioAssay (NCATS).

Where “and” joins values, the source holds several entries; their conditions need not be identical. Equal entries are not always repeated. Inconclusive results are not listed. Where a structure was tested more than once in an assay, its records may differ in their call. Calls of active or inactive are those of the source. The call rests on the fitted dose curve; in most records, active means well fitted curve in the direction sought with a large enough effect; inconclusive means small, poorly fitted or top-dose-only effect, or another doubt; inactive means no such curve, though single readings can be large; an effect the other way counts as inactive or inconclusive. Peptide text beside a SMILES is read from it.

Assay [1] concerns the target Voltage-gated inwardly rectifying potassium channel KCNH2 (Homo sapiens) (UniProt Q12809). Put plainly: qHTS Assay for Small Molecule Inhibitors of the Human hERG Channel Activity (AID 588834).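 Further: lower thallium flux fluorescence means stronger hERG block; nearly all actives have a fitted effect of over 50% in size.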 A digest of the protocol: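 Thallium serves as surrogate for K+ influx through BacMam-delivered hERG in U2OS cells. Compounds are added for about 10 minutes after dye loading; stimulation buffer then starts flux, monitored kinetically on FDSS.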

The target of assay [2] is Luciferin 4-monooxygenase (Photinus pyralis) (UniProt P08659). The assay is described as follows: Biochemical firefly luciferase enzyme assay for NPC (AID 624030). Further: nearly all actives have a fitted effect of over 70% in size. A digest of the protocol: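 Direct inhibition of firefly luciferase enzyme (10 nM final, 50 mM Tris Acetate) assessed by luminescence within 5 minutes. Percent activity scaled between DMSO and PTC124 positive control, with concentration-effect curves classified by fit quality and response.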

The nature of assay [3]: S16 Schwann cell viability assay (CellTiter-Glo assay) (AID 624031). Further: nearly all actives have a fitted effect of over 70% in size. A digest of the protocol:
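Luminescent ATP read-out (CellTiter-Glo) after 24 h compound exposure of native S16 rat Schwann cells at 37 °C. Signals were normalized between cell-free wells and DMSO-treated cells, set as 0% activity.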
(ATP-based viability assays read luminescence as a measure of living cells.)

The nature of assay [4]: S16 Schwann cell PMP22 intronic element firefly luciferase assay (AID 624032). Further: nearly all actives have a fitted effect of over 30% in size. A digest of the protocol: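 Luciferase reporter of PMP22 intronic-element expression in stably transfected S16 rat Schwann cells, read by ONE-Glo luminescence after 24 h compound exposure at 37 C. Activity scaled between DMSO (0%) and positive-control PTC124; concentration-effect curves quality-classified.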
Potency means the concentration at half of the fitted maximal effect.

Sequence of Luciferin 4-monooxygenase (Photinus pyralis) (P08659 whole entry, looked up): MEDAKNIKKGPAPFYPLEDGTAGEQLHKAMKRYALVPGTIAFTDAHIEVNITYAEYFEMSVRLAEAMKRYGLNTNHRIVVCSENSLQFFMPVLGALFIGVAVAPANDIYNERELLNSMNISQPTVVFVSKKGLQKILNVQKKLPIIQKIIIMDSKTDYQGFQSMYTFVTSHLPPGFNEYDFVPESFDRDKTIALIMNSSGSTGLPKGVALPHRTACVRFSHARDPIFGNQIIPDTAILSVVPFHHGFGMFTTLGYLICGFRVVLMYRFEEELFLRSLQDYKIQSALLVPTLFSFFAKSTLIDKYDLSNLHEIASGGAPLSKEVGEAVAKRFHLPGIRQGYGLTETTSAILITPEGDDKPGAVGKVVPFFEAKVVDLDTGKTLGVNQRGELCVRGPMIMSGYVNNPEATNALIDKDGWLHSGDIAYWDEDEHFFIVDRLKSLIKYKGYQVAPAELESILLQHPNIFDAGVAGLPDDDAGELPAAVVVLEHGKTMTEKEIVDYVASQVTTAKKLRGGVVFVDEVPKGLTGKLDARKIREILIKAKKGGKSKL
Sequence of Voltage-gated inwardly rectifying potassium channel KCNH2 (Homo sapiens) (Q12809 whole entry, looked up): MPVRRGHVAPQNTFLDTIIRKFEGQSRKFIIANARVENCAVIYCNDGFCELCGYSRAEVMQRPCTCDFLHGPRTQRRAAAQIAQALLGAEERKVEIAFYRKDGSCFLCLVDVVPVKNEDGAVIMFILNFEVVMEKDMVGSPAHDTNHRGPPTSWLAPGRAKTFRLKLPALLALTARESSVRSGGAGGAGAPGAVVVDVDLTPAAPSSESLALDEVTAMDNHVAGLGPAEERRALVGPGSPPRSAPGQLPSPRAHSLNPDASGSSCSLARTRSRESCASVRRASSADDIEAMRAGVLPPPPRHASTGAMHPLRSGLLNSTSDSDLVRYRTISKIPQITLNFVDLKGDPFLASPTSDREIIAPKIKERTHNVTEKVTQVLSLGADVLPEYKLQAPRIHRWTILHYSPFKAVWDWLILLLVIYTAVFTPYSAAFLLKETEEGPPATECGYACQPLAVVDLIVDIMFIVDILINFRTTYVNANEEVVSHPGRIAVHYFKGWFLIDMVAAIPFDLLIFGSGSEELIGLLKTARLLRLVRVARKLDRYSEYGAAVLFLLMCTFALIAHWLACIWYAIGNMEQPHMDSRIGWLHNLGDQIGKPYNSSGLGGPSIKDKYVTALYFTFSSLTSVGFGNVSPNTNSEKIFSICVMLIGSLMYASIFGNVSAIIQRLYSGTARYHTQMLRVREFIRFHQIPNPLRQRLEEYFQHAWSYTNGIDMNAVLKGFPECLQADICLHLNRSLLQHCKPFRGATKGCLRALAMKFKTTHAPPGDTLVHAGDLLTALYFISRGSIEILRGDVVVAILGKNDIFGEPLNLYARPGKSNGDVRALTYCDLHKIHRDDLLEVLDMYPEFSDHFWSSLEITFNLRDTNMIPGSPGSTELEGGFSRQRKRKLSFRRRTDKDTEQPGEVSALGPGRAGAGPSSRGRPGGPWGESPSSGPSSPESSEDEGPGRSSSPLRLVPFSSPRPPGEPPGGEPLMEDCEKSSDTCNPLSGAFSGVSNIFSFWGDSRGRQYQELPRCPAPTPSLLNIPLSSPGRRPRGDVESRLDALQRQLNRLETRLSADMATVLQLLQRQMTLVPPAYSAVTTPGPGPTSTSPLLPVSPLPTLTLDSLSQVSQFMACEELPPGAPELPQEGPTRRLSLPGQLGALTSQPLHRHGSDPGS

For `CN1Cc2c(N)cccc2C(c2ccccc2)C1` (stereo not given), in assay [1], the Potency entry was “inactive and 12.6 µM (active)”. In addition, the Potency entry in assay [2], in assay [3] and in assay [4] was “inactive” throughout.
As to `COC(=O)[C@H]1[C@H]2C[C@@H]3c4[nH]c5ccccc5c4CCN3C[C@H]2C[C@@H](OC(=O)c2cc(OC)c(OC)c(OC)c2)[C@@H]1OC`, the results for the Potency in assay [1], in assay [3] and in assay [4] were 0.355 µM (active), 5.1 µM (active) and 0.907 µM (active), respectively. Besides, the Potency entry in assay [2] was “inactive”.
`O=C1C(=O)c2ncccc2-c2cccnc21`: the Potency entry in assay [1] and in assay [2] was “inactive” throughout.
On to `O=C(O)c1cc(O)c2c(c1)[O][Bi][O]2`, for which the Potency result in assay [1], in assay [2], in assay [3] and in assay [4] was “inactive” each time.
As for `CO[C@H](C(=O)[C@@H](O)[C@@H](C)O)C1Cc2cc3cc(O[C@H]4C[C@@H](O[C@H]5C[C@@H](O)[C@H](O)[C@@H](C)O5)[C@@H](O)[C@@H](C)O4)c(C)c(O)c3c(O)c2C(=O)[C@H]1O[C@H]1C[C@@H](O[C@H]2C[C@@H](O[C@H]3C[C@](C)(O)[C@H](O)[C@@H](C)O3)[C@H](O)[C@@H](C)O2)[C@H](O)[C@@H](C)O1` (stereo not given in full), the Potency entry in assay [1], in assay [2], in assay [3] and in assay [4] was “inactive” throughout.
`CCOc1ccc(N=Nc2ccc(N)cc2N)cc1`: in assay [1], the Potency entry was “inactive”. Further, the Potency in assay [2] is 0.203 µM (active).
`COC(=O)CCC(=O)CN`: the Potency result in assay [1], in assay [2], in assay [3] and in assay [4] was “inactive” throughout.
As to `Nc1c(N=Nc2ccc(-c3ccc(N=Nc4cc(S(=O)(=O)O)c5ccccc5c4N)cc3)cc2)cc(S(=O)(=O)O)c2ccccc12`, the Potency result in assay [1] and in assay [3] was “inactive” each time. Further, the Potency in assay [2] was 32.2 µM (active).
`Cc1cn([C@H]2C[C@H](O)[C@@H](CO)O2)c(=O)[nH]c1=O`: the Potency result in assay [1], in assay [2] and in assay [3] was “inactive” throughout.
As to `C#CCOc1ccc2c(C)cc(=O)oc2c1`, the Potency entry in assay [1], in assay [2], in assay [3] and in assay [4] was “inactive” throughout.
For the molecule `O=S(=O)(O)c1cc(O)c2c(N=Nc3ccc(Nc4ccccc4)c4c(S(=O)(=O)O)cccc34)cc(S(=O)(=O)O)cc2c1`, the Potency result in assay [1] was “inactive”. The Potency in assay [2] was 32.2 µM (active).
Regarding `COc1ccc2c3c1O[C@H]1C[C@@H](O)C=C[C@@]31CCN(C)C2`, the Potency entry in assay [1], in assay [2], in assay [3] and in assay [4] was “inactive” each time.
For `CC1=C(/C=C/C(C)=C/C=C/C(C)=C/C=C/C=C(C)/C=C/C=C(C)/C=C/C2=C(C)C(=O)CCC2(C)C)C(C)(C)CCC1=O`, the Potency result in assay [1], in assay [2], in assay [3] and in assay [4] was “inactive” in each case.
Consider `CCOC(=O)C1=C(C)NC(C)=C(C(=O)OCC)C1c1ccccc1C=CC(=O)OC(C)(C)C`, for which the Potency result in assay [1] and in assay [2] was “inactive” throughout.
Consider `CO[C@H]1C[C@@H]2CC[C@@H](C)[C@@](O)(O2)C(=O)C(=O)N2CCCC[C@H]2C(=O)O[C@H]([C@H](C)C[C@@H]2CC[C@@H](OCCO)[C@H](OC)C2)CC(=O)[C@H](C)/C=C(\C)[C@@H](O)[C@@H](OC)C(=O)[C@H](C)C[C@H](C)/C=C/C=C/C=C/1C`, for which the Potency result in assay [1] and in assay [2] was “inactive” each time.
Take `NC(=O)c1ncn(C2OC(CO)C(O)C2O)n1` (stereo not given): the Potency entry in assay [1], in assay [2], in assay [3] and in assay [4] was “inactive” in each case.
As for `CC1(C)S[C@@H]2[C@H](NC(=O)Cc3ccccc3)C(=O)N2[C@H]1C(=O)O`, in assay [1], the Potency result is “inactive”.
On to `C=C(NC(=O)C(=C)NC(=O)c1csc(C2=N[C@@H]3c4csc(n4)[C@H]4NC(=O)c5csc(n5)[C@H]([C@](C)(O)[C@@H](C)O)NC(=O)[C@H]5CSC(=N5)C(=CC)NC(=O)C([C@@H](C)O)NC(=O)c5csc(n5)[C@]3(CC2)NC(=O)[C@H](C)NC(=O)C(=C)NC(=O)[C@H](C)NC(=O)C([C@@H](C)CC)NC2C=Cc3c([C@H](C)O)cc(nc3C2O)C(=O)O[C@@H]4C)n1)C(N)=O` (stereo not given in full), for which the Potency entry in assay [1] was “inactive”.
Regarding `C/C1=C2N=C(/C=C3N=C(/C(C)=C4\[N-][C@@](C)([C@@H]5N=C1[C@](C)(CCC(=O)NCC(C)OP(=O)(O)O[C@H]1[C@@H](O)[C@@H](n6cnc7cc(C)c(C)cc76)O[C@@H]1CO)[C@H]5CC(N)=O)[C@@](C)(CC(N)=O)[C@@H]4CCC(N)=O)[C@@](C)(CC(N)=O)[C@@H]\3CCC(N)=O)C(C)(C)[C@@H]/2CCC(N)=O.CC(=O)O.[Co]` (stereo not given in full), the Potency result in assay [1] was “inactive”.
With `CC(=O)N(CC(C)C(=O)O)c1c(I)cc(I)c(N)c1I` (stereo not given), in assay [1], the Potency entry is “inactive”.
On to `COC(=O)C1=C(C#N)NC(C)=C(C(=O)OC(C)C)C1c1cccc([N+](=O)[O-])c1` (stereo not given), for which the Potency result in assay [1], in assay [2] and in assay [3] was “inactive” each time. Also, the Potency in assay [4] was 16.1 µM (active).
With `O=C(O)c1cc(=O)c2c3nc4ccccc4oc-3cc(=O)c2[nH]1`, in assay [1], the Potency result was “inactive”. Also, in assay [3], the Potency was 36.1 µM (active).
Regarding `CC(=O)N[C@@H](CC(=O)O)C(=O)N[C@@H](CCC(=O)O)C(=O)O` (Ac-Asp-Glu-OH), the Potency result in assay [1], in assay [2], in assay [3] and in assay [4] was “inactive” each time.
Consider `Oc1cc(O)c2c(c1)OC(c1ccc(O)c(O)c1)C(O)C2` (stereo not given), for which the Potency entry in assay [2], in assay [3] and in assay [4] was “inactive” each time.
For `CCN(CC)CCOc1ccc(-c2nc3cc(Cl)ccc3s2)cc1`, the Potency in assay [1] is 5.01 µM (active); in assay [2], 6.42 µM (active). Also, the Potency result in assay [4] is “inactive”.
Consider `Cc1ccccc1OCC(O)CNCCOc1ccc(C(N)=O)cc1` (stereo not given), for which the Potency entry in assay [2] and in assay [4] was “inactive” in each case.
With `Cc1c(C)c2c(c(C)c1O)CC[C@@](C)(CCC[C@H](C)CCC[C@H](C)CCCC(C)C)O2`, the Potency entry in assay [2], in assay [3] and in assay [4] was “inactive” in each case.
Regarding `O=C(Nc1cccc(C(F)(F)F)c1)c1cc(Br)cc(Br)c1O`, the Potency result in assay [1] and in assay [4] was “inactive” throughout. The Potency in assay [2] was 7.21 µM (active).
